# Assay outcomes: PubChem, National Center for Advancing Translational Sciences (NCATS)
# This excerpt belongs to a sample that is enriched for hits.
# TbPYK inhibitor = T. brucei pyruvate kinase inhibition; Q57TT1; TbPYK enzyme, Kinase-Glo Plus ATP luminescence, 45 min; Potency, µM (doses to about 76.8 µM), for the others: at the highest dose activity, negative = inhibition, hits mostly inhibitors; 410,000 tested, 0.12% active; AID 624173; active = well fitted curve in the direction sought with a large enough effect; inconclusive = small, poorly fitted or top-dose-only effect, or another doubt; inactive = no such curve, though single readings can be large; an effect the other way counts as inactive or inconclusive; also: potency is read from the fitted curve at half-maximal effect; % is scaled to controls: 0 for no effect and ±100 for the full control effect; nearly all actives have a fitted effect of over 50% in size
#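 Assay buffer: 50 mM TEA pH 7.2, 100 mM KCl, 10 mM MgCl2, 0.05% BSA, 0.01% Tween-20. Pyruvate kinase from T. brucei plus substrate met compound, then ADP (130 uM final). Luminescence was read post 45 min RT.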
# Shiga inhibitor = blocks Shiga toxin action in Vero cells | Vero cells, Shiga toxin protein synthesis inhibition reporter | inhibition, % at 38.7 µM | 290,000 tested, 9.2% active; in the data active = inhibition mostly above about 28%, no sharp cut-off; inactive = mostly below about 43%; also: 0% is about no effect
# SARS PLpro yeast = blocks SARS-CoV papain-like protease in a yeast assay; 330,000 tested, 0.19% active; S. cerevisiae expressing SARS-CoV PLpro, growth rescue; Potency, µM (doses to about 32.9 µM), inactives show top-dose activity, positive = growth rescue, most hits filed as activators; AID 485353; also: potency is read from the fitted curve at half-maximal effect; 0% is about no effect; nearly all actives have a fitted effect of over 55% in size
# LmPK inh = blocks Leishmania mexicana pyruvate kinase activity; 290,000 tested, 0.37% active; Q27686; AID 1721; purified LmPK, Kinase-Glo ATP luminescence, 1 h; Potency, µM (series often up to 57.5 µM), for inactives: top-dose activity change, negative = inhibition, most hits filed as inhibitors; active = well fitted curve in the direction sought with a large enough effect; inconclusive = small, poorly fitted or top-dose-only effect, or another doubt; inactive = no such curve, though single readings can be large; an effect the other way counts as inactive or inconclusive; also: potency is read from the fitted curve at half-maximal effect; % is scaled to controls: 0 for no effect and ±100 for the full control effect
# Target sequence (Q27686 whole entry, looked up): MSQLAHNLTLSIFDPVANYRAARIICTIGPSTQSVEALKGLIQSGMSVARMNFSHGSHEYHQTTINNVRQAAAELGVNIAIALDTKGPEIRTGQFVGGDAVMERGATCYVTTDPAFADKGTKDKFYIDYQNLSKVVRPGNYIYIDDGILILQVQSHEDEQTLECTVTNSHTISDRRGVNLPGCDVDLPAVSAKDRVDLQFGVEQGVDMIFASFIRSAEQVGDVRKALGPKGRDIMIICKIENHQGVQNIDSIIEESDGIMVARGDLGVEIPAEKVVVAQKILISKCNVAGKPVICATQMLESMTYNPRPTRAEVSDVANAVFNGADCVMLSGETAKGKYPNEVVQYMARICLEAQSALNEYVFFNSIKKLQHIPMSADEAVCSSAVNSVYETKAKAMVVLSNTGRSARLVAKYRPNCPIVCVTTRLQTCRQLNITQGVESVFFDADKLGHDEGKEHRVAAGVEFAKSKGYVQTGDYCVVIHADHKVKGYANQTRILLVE
#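 Pyruvate kinase activity monitored as ATP production (luciferase luminescence). Conditions: 0.1 nM enzyme, 0.5 mM PEP, 0.1 mM ADP, 1 h, RT; normalized against uninhibited and no-enzyme wells.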
# NS1 inh = blocks influenza NS1 protein function | Potency, µM (series often up to 46.1 µM), for the others: at the highest dose activity, positive = more growth | 270,000 tested, 0.4% active | AID 2326; also: potency is read from the fitted curve at half-maximal effect; actives are rising curves; nearly all actives have a fitted effect of over 50% in size
#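 Compounds were scored for reversing the slow growth caused by influenza A NS1 in S. cerevisiae, measured by optical density at 600 nm. Assay medium contained 2% galactose at pH 6.0; NS1-free yeast of the same strain were the positive control.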
# CHX counter = affects cycloheximide protein synthesis inhibition readout, counter-screen; cell reporter, cycloheximide protein synthesis inhibition counterscreen; max response, %; 300,000 tested, 12% active; AID 2314; in the data active = max response mostly above about 13%, no sharp cut-off; inactive = mostly below about 14%; also: read at 38.3 µM for the half of the compounds with a filed dose; 0% is about no effect
# * = called active by the depositor; ? = inconclusive; . = no result given. Unless noted, calls follow the shape of the full dose curve.
SMILES,TbPYK inhibitor,Shiga inhibitor,SARS PLpro yeast,LmPK inh,NS1 inh,CHX counter
Cc1onc(-c2ccccc2)c1C(=O)OCCOc1ccccc1F,-7%,37,-5%,3%,-46%,34*
O=C(c1ccco1)N1CCN(c2c([N+](=O)[O-])nn(-c3ccc(Cl)cc3)[n+]2[O-])CC1,-7%,-9,?,9%,.,9
O=C(Nc1cccc(NC(=O)c2ccco2)c1)c1ccccc1,-2%,-9,-4%,-2%,-5%,13
COc1ccc(-c2cc(C(=O)Nc3ccccc3)on2)cc1,10%,124*,0%,?,9%,19*
CC(=O)Nc1ccccc1OCC(=O)c1cc(C)n(Cc2cccs2)c1C,4%,127*,-12%,4%,-43%,66*
O=C(NC(Cc1ccccc1)C(=O)O)/C(=C/c1ccccc1)NC(=O)c1ccccc1 (centres undefined),-2%,-7,21%,1%,13%,-5
Cc1cc(-c2ccccc2)nc(N(C)N)c1S(C)(=O)=O,-5%,-7,-3%,-19%,.,16
O=S(=O)(O)c1ccc(N=Nc2ccccc2)cc1,-3%,3,4%,-15%,3%,0
COc1ccc2c(c1)CCc1sc(NC(=O)c3ccc(C)cc3)nc1-2,-12%,80,0%,-1%,9%,19
O=C(COc1ncnc2ccccc12)c1ccc(Cl)cc1,2%,79*,1%,11%,-29%,26*
Cc1cc(=O)oc2cc(NC(=O)c3ccccc3Cl)ccc12,3%,86*,-2%,-1%,2%,40*
COC(=O)C1=C(C)N(Cc2ccccc2)C(=S)N[C@H]1c1cccc(C(F)(F)F)c1,-3%,28*,-1%,-4%,-43%,19*
CC(C)c1ccc(CNc2ncc(Br)cn2)cc1,-27%,32*,1%,-2%,2%,17*
OC[C@H]1O[C@H](OC/C=C/c2ccccc2)[C@H](O)[C@@H](O)[C@@H]1O,-10%,.,.,.,.,.
O=C(CSc1ncnc2nc[nH]c12)c1ccccc1,-20%,100*,-1%,-22%,1%,35*
N/C(=N\OC(=O)c1cc(Br)ccc1Cl)c1ccccn1,1%,77*,2%,-18%,.,52*
CCCC(C)C(=O)OCC(=O)Nc1ccc(Br)cc1 (centres undefined),.,18,-11%,13%,-3%,-2
Cc1cc(C)c2c(CC(=O)Nc3ccc(F)cc3)coc2c1,-4%,.,.,.,.,.
CC(C)(C)OC(=O)N1CCCC1C(=O)NC1COC2CC(n3cc(F)c(=O)[nH]c3=O)OC12 (centres undefined),.,-3,.,.,.,4
COc1ccc(C(=O)COC(=O)c2cccnc2Cl)c(OC)c1,-2%,72*,0%,-3%,.,38*
COc1ccc(-c2cc(C(=O)N3CCCCC3)no2)cc1OC,1%,77*,-1%,-2%,-4%,39*
N/C(CC(=O)Nc1ccc(F)cc1F)=N\OC(=O)c1cccs1,3%,13,1%,-2%,-1%,-2
Cc1cc(=O)[nH]c(SCn2nnc3ccccc3c2=O)n1,-1%,-13,4%,0%,0%,-4
COc1ccc(C(=O)Nc2ccccc2C(=O)Nc2cccc(C)n2)cc1,-9%,28*,-3%,1%,7%,9.8*
COc1ccc(-n2c(=O)cnc3cnc(N4CCNCC4)nc32)cc1,-5%,.,.,.,.,.
SMILES,TbPYK inhibitor,Shiga inhibitor,SARS PLpro yeast,LmPK inh,NS1 inh,CHX counter
COc1ccccc1CCn1c(=O)c(-c2ccc(Cl)cc2)nc2cncnc21,-1%,.,.,.,.,.
COc1cccc(-c2csc(N3CCN(S(=O)(=O)c4ccc(F)cc4)CC3)n2)c1,-4%,38,-10%,2%,1%,-3
CCN(CC)C(=O)c1ccc(COc2ccccc2Cl)cc1,3%,48*,-18%,13%,-49%,19
CCOc1ccccc1NC(=O)N1CCCc2ccccc21,-4%,33,4%,3%,-10%,12
COc1ccc(-c2cc(C(=O)NC(Cc3cc4ccccc4[nH]3)C(=O)O)c(C)o2)cc1OC (centres undefined),-21%,49*,-1%,5%,.,33*
COc1ccc(/C=N\Nc2ccccn2)c(OC)c1,3%,43,0%,0%,-9%,39*
CC(=O)Nc1ccccc1C(=O)OCc1ccc(F)cc1,0%,37,0%,-1%,-4%,32*
Cc1ccc(-c2cc(-c3ccccc3)nc(NN)n2)cc1,-7%,-3,-8%,0%,21%,-2
Cc1cc(O)ccc1Nc1nc(-c2cccs2)cs1,6%,69*,-2%,?,.,36*
